# Measured values taken from PubChem BioAssay (EPA / NIEHS).
# Calls of active or inactive are those of the source. How the source made its calls: active means hit-call score of the fitted dose curve at least 0.9, where 1 is the maximum; inconclusive means response in the unintended direction; inactive means score below 0.9.
# Experiment: Tanguay_ZF_120hpf_ActivityScore_legacy: (Legacy) Oregon State University Tanguay Lab 120 Hour Post-fertilization zebrafish Assay Score for Activity (AID 2283742);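 on AC50: dechorionated Tropical 5D wild-type zebrafish embryos held singly per well; static exposure from 6 hpf until 120 hpf at 28 °C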
# Method in brief: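 Embryos are staged, enzymatically dechorionated at 4 hpf, placed individually at 6 hpf, then held in test chemical (0.64% DMSO) at 28C until 120 hpf. Mortality and malformations are scored by brightfield, with non-mortality endpoints skipped for dead embryos.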
SMILES,outcome,AC50
Cc1ccc(S(=O)(=O)O)cc1C,inactive,–
CCOC(=O)COc1ccc2c(c1)CC(NCC(O)c1cccc(Cl)c1)CC2 (centres undefined),–,30 µM (active)
CCOCCO,inactive,–
O=C(CCCCCCCCc1cccnc1)N1CCC(C=C(c2ccccc2)c2ccccc2)CC1,inactive,–
CC(C)=CCCC(C)=CC=O,inactive,–
CCOCCOCCOCCO,inactive,–
CCCN(C1CCN(C(=O)C2CCNCC2)CC1)[C@@H]1CCc2ccc(OC)cc2C1,inactive,–
CC(C)CC(C)(O)C#CC(C)(O)CC(C)C (centres undefined),inactive,–
CC(C)(O)c1coc(S(=O)(=O)NC(=O)Nc2c3c(cc4c2CCC4)CCC3)c1,inactive,–
CC/C(=C\C(=N/O)C(N)=O)C(C)[N+](=O)[O-] (centres undefined),inactive,–
CCc1cc(SCc2sc(-c3ccc(C(F)(F)F)cc3)nc2CN2CCN(c3ccc(OC)cc3)CC2)ccc1OCC(=O)O,–,61.5 µM (active)
O=C(O)CC(O)C(=O)O (centres undefined),inactive,–
CCC(C)(C)C(=O)O[C@H]1C[C@@H](C)C=C2C=C[C@H](C)[C@H](CC[C@@H]3C[C@@H](O)CC(=O)O3)[C@H]21,–,0.403 µM (active)
Clc1nc(Cl)c(Cl)c(Cl)c1Cl,inactive,–
C=CCCCCCCCCC(=O)O,inactive,–
Cc1ccc(C)c(O)c1,inactive,–
NC(=O)NO,inactive,–
O=c1n(CC2CO2)c(=O)n(CC2CO2)c(=O)n1CC1CO1 (centres undefined),inactive,–
COc1ccc(-n2nc(C(F)F)cc2-c2ccc(S(C)=O)cc2)cc1 (centres undefined),–,151 µM (active)
CC[C@H]1OC(=O)[C@H](C)[C@@H](O[C@H]2C[C@@](C)(OC)[C@@H](O)[C@H](C)O2)[C@H](C)[C@@H](O[C@@H]2O[C@H](C)C[C@H](N(C)C)[C@H]2O)[C@](C)(O)C[C@@H](C)C(=O)[C@H](C)[C@@H](O)[C@]1(C)O,inactive,–
O=C1CCCCCN1,inactive,–
CCN(C(=O)c1cc(C)cc(OC[C@H](C)Nc2ccncc2)c1)C(C)C,inactive,–
CCOC(=O)CC(CC(=O)OCC)(OC(C)=O)C(=O)OCC,inactive,–
Cn1cnc([N+](=O)[O-])c1Sc1ncnc2nc[nH]c12,inactive,–
CCOC(=O)c1ccc(C2CCC(NC[C@H](O)COc3ccc(O)c(NS(C)(=O)=O)c3)CC2)cc1 (some centres undefined),inactive,–
COC(=O)c1c(Cl)c(Cl)c(C(=O)OC)c(Cl)c1Cl,inactive,–
COC(=O)CC(=O)OC,inactive,–
Cn1c(=O)cc(Oc2ccc(F)cc2F)c2cnc(NCC(C)(C)O)nc21,inactive,–
O=C(NS(=O)(=O)/C=C/c1ccccc1)c1ccc(F)cc1Cl,inactive,–
